rCAG binder – binders of r(CAG) RNA repeats, primary screen, biochemical, fluorescence; r(CAG) RNA repeat, TO-PRO-1 dye displacement fluorescence; inhibition, % at 3 µM; 370,000 compounds, 1.3% hits; AID 651821, 2012;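 active means inhibition above the plate cutoff, the mean of all test compounds on that plate plus 3 SD, cut at about 35% in these data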;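 further: 0% = DMSO alone and 100% = 100 µM mitoxantrone as full dye displacement; higher means more dye released from RNA so lower well fluorescence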
MBD2 DNA inh – inhibitors of MBD2 binding to methylated DNA, primary screen, biochemical, TR-FRET, DNA-binding domain, human; inhibition, % at 4.4 µM; 370,000 compounds, 0.31% hits; MBD2 binding to methylated oligonucleotide; AID 686964, 2013; Methyl-CpG-binding domain protein 2 (Homo sapiens), Q9UBB5; in the data active means inhibition above about 13%
LEDGF integ inh – blockers of LEDGF/p75-dependent integrase strand transfer – biochemical, TR-FRET, high throughput, primary screen; TR-FRET IN-LEDGF/p75 DNA integration, Eu/Cy5; inhibition, % at 3.7 µM; HIV-1 integrase (with human LEDGF/p75); 370,000 compounds, 0.64% hits;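 active means inhibition above the screen-wide mean plus 3 SD, cut at about 13% in these data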;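 further: signal is the Cy5 over europium emission ratio at 671 and 618 nm; 0% = plate median of compound wells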
ABHD5-PLIN5 inh – ABHD5-PLIN5 interaction inhibitors, primary screen, cell lysate, split luciferase complementation, luminescence; inhibition, % at 4 µM; 360,000 compounds, 0.78% hits; Split G. princeps luciferase complementation, 4 h; Perilipin-5 (Homo sapiens) + 1-acylglycerol-3-phosphate O-acyltransferase ABHD5 (Homo …;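 active means inhibition above the mean inhibition across every tested compound plus 3 SD, cut at about 22% in these data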;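 further: 0% = DMSO only wells and the 100% control is not disclosed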
UHRF1 MBD2 ctr – UHRF1 methylated DNA binding inhibitors, primary screen, counter-screen for MBD2 inhibitor project, biochemical, TR-FRET, human UHRF1, single concentration | E3 ubiquitin-protein ligase UHRF1 (Homo sapiens), Q96T88 | UHRF1 binding to methylated oligo | inhibition, % at 4.4 µM | 370,000 compounds, 0.75% hits; in the data active means inhibition above about 21%;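 further: UHRF1 SRA domain binding a hemimethylated CpG hairpin DNA probe; 0% = median of test compound wells and 100% = reference inhibitor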
PRMT1 inh – PRMT1 methyltransferase inhibitors, primary screen, biochemical, fluorescence polarization; AID 652257, 2013; recombinant PRMT1, activity-based probe fluorescence polarization; 370,000 compounds, 1.3% hits; Protein arginine N-methyltransferase 1 (Homo sapiens), Q99873; inhibition, % at 2.79 µM;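 active means inhibition above about 21% made by adding two undisclosed values, limit read from the data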
Target sequence (Q99873 whole entry, looked up): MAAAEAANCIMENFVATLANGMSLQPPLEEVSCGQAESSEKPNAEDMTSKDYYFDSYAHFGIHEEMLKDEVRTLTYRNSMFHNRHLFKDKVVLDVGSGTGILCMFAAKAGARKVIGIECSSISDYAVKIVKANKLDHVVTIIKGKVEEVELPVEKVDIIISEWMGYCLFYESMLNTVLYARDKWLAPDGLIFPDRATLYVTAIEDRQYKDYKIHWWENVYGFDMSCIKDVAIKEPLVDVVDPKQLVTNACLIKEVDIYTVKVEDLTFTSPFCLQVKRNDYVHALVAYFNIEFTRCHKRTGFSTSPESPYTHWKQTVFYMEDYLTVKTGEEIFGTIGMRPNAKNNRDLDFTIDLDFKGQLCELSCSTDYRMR
rCAG bind conf – small molecules binding CAG repeat RNA – biochemical, fluorescence, confirmation. shares compounds with rCAG binder. r(CAG) RNA repeat, TO-PRO-1 dye displacement fluorescence. inhibition, % at 3 µM. 4,300 compounds, 70% hits;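 active means inhibition above a per-plate cutoff, the mean inhibition of sample wells plus 3 SD, cut at about 35% in these data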;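 further: loss of TO-PRO-1 fluorescence as compound displaces dye from 1x1 AA loop RNA; 0% = DMSO only wells and 100% = 100 µM mitoxantrone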
dCAG dye counter – displacement of TO-PRO-1 from CAG DNA duplex, counter-screen for rCAG RNA repeat binder project, biochemical, fluorescence, TO-PRO-1 dye, d(CAG) DNA oligo; shares compounds with rCAG binder; d(CAG) DNA oligo TO-PRO-1 dye displacement; inhibition, % at 3 µM; 4,300 compounds, 94% hits; AID 652068, 2013;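 active means inhibition above its plate's cutoff, the mean test-well inhibition plus 3 SD, cut at about 4.8% in these data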;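 further: 0% = DNA dye mix with DMSO and 100% = 100 µM mitoxantrone; hits displace the dye from DNA and so lower well fluorescence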
* = called active by the depositor; . = no result shown. Sampled rows, rich in hits. Any-hit rate of the full collection: about 4.1%.

SMILES	rCAG binder	MBD2 DNA inh	LEDGF integ inh	ABHD5-PLIN5 inh	UHRF1 MBD2 ctr	PRMT1 inh	rCAG bind conf	dCAG dye counter
COc1ccc(Oc2ccc(C(F)(F)F)cc2NC(=O)CC(CC(=O)O)c2ccccc2)cc1 (configuration not stated)	46*	-3	10	-9	-4	0	42*	8.0*
O=C(O)c1cc(-c2c[nH]c3ccccc23)nc2cc3ccccc3cc12	54*	-2	7	-2	4	1	35*	13*
CC(C)(C)C(=O)Nc1ccc(C(=O)NNC(=O)c2ccccc2)cc1	-3	4	-1	-2	-3	-1	.	.
O=C(CCN1C(=O)/C(=C\C=C\c2ccccc2)SC1=S)Nc1cccc(C(=O)O)c1	86*	4	1	5	-2	2	84*	54*
Cc1nnc(NC(=O)Nc2cccc(Cl)c2)s1	50*	2	0	-13	-1	-1	9	12*
O=C(NCc1ccccc1)c1ccc2nc(-c3ccco3)c(-c3ccco3)nc2c1	56*	-10	27*	24*	-4	44*	56*	26*
CCOc1ccc2nc(NC(=O)Nc3ccccc3)sc2c1	50*	-3	-1	-11	0	-2	15	20*
O=C(O)c1ccccc1N/N=C/c1cc(Br)cc(Br)c1O	45*	1	-6	0	1	3	92*	75*
O=C(O)c1cc(C(=O)O)cc(N2C(=O)c3ccccc3C2=O)c1	3	3	4	.	-1	-1	.	.
O=C(Nc1ccccc1C(=O)O)c1cc(S(=O)(=O)N2CCCCC2)c(Cl)cc1Cl	70*	0	5	-1	2	-2	62*	20*
CCOC(=O)c1c(SC)n(-c2ccccc2)c(=S)n(-c2ccccc2)c1=O	1	3	1	-4	-2	-2	.	.
CCOC(=O)c1c(NC(=O)/C=C/C(=O)O)sc(C)c1-c1ccc(Cl)cc1	46*	0	8	13	5	6	46*	11*
Cc1cccc(-c2nnc3n2N=C(c2ccccc2)CS3)c1	1	7	2	3	4	2	.	.
O=C(NCCc1ccccc1)OCc1cn(Cc2ccccc2Cl)nn1	0	-7	1	.	-1	1	.	.
COc1ccc(-n2c(SCC(=O)NC3CCCCCC3)nnc2-c2ccncc2)cc1	3	7	-4	.	-1	5	.	.
Cc1ccc(-n2nnc3c(=O)n(CC(=O)NCc4ccccc4)cnc32)cc1	2	3	-2	-4	1	2	.	.
Cc1ccccc1OCC(=O)Nc1ccc(C(=O)Nc2ccccc2C(=O)O)cc1	49*	-9	0	3	-3	2	73*	37*
O=C(CN1C(=O)S/C(=C\c2ccc(O)c([N+](=O)[O-])c2)C1=O)Nc1ccc(N2CCOCC2)cc1	-1	0	2	-4	0	-2	.	.
COc1cccc(Cn2cc(COC(=O)N(C)Cc3ccccc3)nn2)c1	1	-2	-1	.	1	-1	.	.
CCOC(=O)Cn1cc(CN2CCS(=O)(=O)N(Cc3ccc(C)cc3)C(C(=O)OC)C2)nn1 (configuration not stated)	1	12	0	.	14	-1	.	.
